High-throughput results as filed in PubChem BioAssay.
Pf growth 96h: P. falciparum growth inhibition at 96 hours. 6.9% of 320,000 active. Potency, µM (doses to about 28.7 µM), for inactives: at the top dose activity change, negative = inhibition, usual class: inhibitors. P. falciparum luciferase reporter growth, 96 h. AID 504834; note: potency is the fitted concentration of half-maximal effect; % is set by controls: 0 for no effect and ±100 for the full control effect
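Infected RBCs, 2% Hct / 0.05% parasitemia final; luciferase-reporter P. falciparum; cpd 96 h, 37 C, 5% CO2; luciferase detection reagent; luminescence.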
SARS PLP yeast: SARS-CoV PLP inhibition in yeast. S. cerevisiae expressing SARS-CoV PLpro, growth rescue. Potency, µM (top dose mostly 32.9 µM), for the others: top-dose activity, positive = growth rescue, usual class: activators. AID 485353. 0.19% of 330,000 active; calls by dose curve; note: potency is the fitted concentration of half-maximal effect; 0% is about no effect; nearly all actives have a fitted effect of over 55% in size
NS1 inh: blocks influenza NS1 protein function; Potency, µM (titrated, usually from 46.1 µM), inactives show at the top dose activity, positive = more growth; 0.4% of 270,000 active; calls by dose curve; note: potency is the fitted concentration of half-maximal effect; actives are rising curves; nearly all actives have a fitted effect of over 50% in size
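Compounds were scored for reversing the slow growth caused by influenza A NS1 in S. cerevisiae, measured by optical density at 600 nm. Assay medium contained 2% galactose at pH 6.0; NS1-free yeast of the same strain were the positive control.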
Shiga toxin inh: Shiga toxin inhibition; Vero cells, Shiga toxin protein synthesis inhibition reporter; inhibition, % at 38.7 µM; 9.2% of 290,000 active; AID 2315; in the data active = inhibition mostly above about 28%, no sharp cut-off; inactive = mostly below about 43%; note: 0% is about no effect
CHX counter: counter-screen hit for Shiga toxin inhibitors, cycloheximide. max response, %. AID 2314. cell reporter, cycloheximide protein synthesis inhibition counterscreen. 12% of 300,000 active; in the data active = max response mostly above about 13%, no sharp cut-off; inactive = mostly below about 14%; note: read at 38.3 µM for the half of the compounds with a filed dose; 0% is about no effect
Pf growth 48h: P. falciparum growth inhibition at 48 hours (one generation) | Potency, µM (top dose mostly 28.7 µM), inactives show top-dose activity change, negative = inhibition, most hits filed as inhibitors | 5.9% of 310,000 active | AID 504832 | P. falciparum luciferase growth in erythrocytes, 48 h; note: potency is the fitted concentration of half-maximal effect; % is set by controls: 0 for no effect and ±100 for the full control effect
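Luciferase-expressing P. falciparum in infected erythrocytes (2% hematocrit, 0.1% parasitemia final) in RPMI 1640/0.5% Albumax were exposed to compound for 48 hours at 37 C, 5% CO2; growth read as luminescence.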
Starred values were filed as active, the others as inactive; ? = inconclusive; nt = no result shown; [ ] = dose if it differs, or a comment. Rows were chosen to be rich in hits. Some 21% of all compounds tested hit in one or more screens of this group. Unless noted, calls come from the whole dose curve; as a rule, active = well fitted inhibition curve with a large enough effect; inconclusive = small, poorly fitted or top-dose-only effect, or another doubt; inactive = no such curve, though single readings can be large or run the other way.

SMILES	Pf growth 96h	SARS PLP yeast	NS1 inh	Shiga toxin inh	CHX counter	Pf growth 48h
CCO[C@@H]1OC(C(=O)N2CCCCCCC2)=C[C@H](c2ccc(C(F)(F)F)cc2)[C@H]1CCCO	?	0.2%	8.2%	-4.8	-1.6	-27.9%
O/N=C(\c1ccccn1)C1CC1c1ccccc1 (stereo not drawn)	?	23.9%	nt	-13.0	11.5	5.2%
O=C(Cn1cc2c(n1)CCCC2)Nc1ccccc1Br	30.8%	-2.1%	-57.5%	11.1	5.3	nt
COc1ccc(Nc2sc(C(=O)Nc3cccc(Cl)c3)c(N)c2C(=O)Nc2ccccc2OC)cc1	-102.3%	11.4%	18.9%	-11.2	-6.5	?
NNC(=O)c1cc(-c2ccccc2)sc1N	?	-2.5%	13.8%	36.3	35.7*	9.28µM*
CC(=O)Nc1ccc(C(=O)Nc2ccc(S(=O)(=O)N3CCOCC3)cc2)cc1	8.28µM*	2.7%	7.8%	27.5	15.9*	?
O=C(CCNS(=O)(=O)c1ccccc1)N1CCN(c2ccccc2F)CC1	83.5%	-3.5%	-0.7%	9.5	2.1	5.6%
O=[N+]([O-])c1ccc2nc(CN3CCCCC3)[nH]c2c1	46.5%	-3.2%	nt	19.6	14.9	-3.7%
CCOC(CNC(=O)c1cccn2c(=O)c3c(C)c(C)sc3nc12)OCC	13.1µM*	-0.2%	9.3%	-4.2	-2.2	6.57µM*
CC(C)Cc1cc(C(=O)Nc2cccnc2)no1	0.0%	-6.7%	-12.5%	111.2*	35.4*	nt
Cc1ccc(CNC(=O)C2CCN(c3nnc(N4CCCC4=O)s3)CC2)cc1	72.3%	3.6%	-1.2%	-0.4	1.1	4.2%
Cc1ccc(N(CC(O)Cn2c3ccccc3c3ccccc32)S(C)(=O)=O)cc1 (stereo not drawn)	?	-1.2%	-1.2%	1.5	5.4	nt
CCN1CCN(c2ncnc3c2sc2nc(N4CCOCC4)c4c(c23)CCC4)CC1	51.7%	2.9%	4.7%	22.1	-4.8	-3.6%
[O-][n+]1cccc2c(Br)cc(Br)c(O)c21	0.0%	-21.1%	nt	-15.8	-1.8	12.5%
Brc1ccc(-c2csc(/N=C/N3CCCC3)n2)cc1	95.6%	-9.7%	nt	66.9*	68.0*	222.0%
O=C(NCCC1=CCCCC1)c1c(O)nc2sccn2c1=O	?	3.1%	nt	nt	nt	11.7µM*
Cc1cc(C)c(NC(=O)C2CCN(c3cnccn3)CC2)c(C)c1	13.1µM*	-19.9%	-0.5%	14.3	-4.3	5.6%
O=C(NC(Cc1ccccc1)C(=O)O)/C(=C\c1ccco1)NC(=O)c1ccco1 (stereo not drawn)	-14.8%	1.4%	3.6%	18.5	19.1*	28.9%
C=CCOc1c(CNc2ccc(C(=O)O)cc2)cccc1OCC	41.8%	-3.3%	-2.6%	35.8*	31.3*	46.6%
CCCc1nn(CCc2ccccn2)c(N)c1CC	14.3%	1.9%	-3.6%	-3.9	1.5	-10.1%
CC(OC(=O)c1cccnc1)C(=O)Nc1ccc2c(c1)OCO2 (stereo not drawn)	?	-0.9%	nt	-4.9	-1.6	?
O=C(Nc1ccc(F)cc1)c1cc(-c2ccccc2)no1	86.1%	-0.2%	6.9%	30.8	-3.8	36.4%
COc1ccccc1-c1nnc2sc(COc3ccccc3)nn12	-15.1%	-6.5%	-30.1%	-9.2	1.5	?
O=C(NC(=S)NNC(=O)c1ccccc1O)c1ccccc1	?	4.3%	-48.5%	55.4*	29.1	?
CC12CCC(C(=O)NNc3ccc([N+](=O)[O-])cc3)(CC1=O)C2(C)C (stereo not drawn)	95.2%	-6.7%	-76.0%	-3.6	-0.5	47.6%
SMILES	Pf growth 96h	SARS PLP yeast	NS1 inh	Shiga toxin inh	CHX counter	Pf growth 48h
Cc1ccc(NC(=O)Cc2c(C(=O)O)n(C)c3ccccc23)cc1F	?	1.4%	nt	44.4	11.9	12.9%
O=C(CC1OC(=O)c2ccccc21)NNC(=O)c1ccc(F)cc1 (stereo not drawn)	-16.2%	5.4%	nt	nt	nt	-21.0%
Nc1nc2ccc([N+](=O)[O-])cc2[nH]1	-13.2%	0.3%	0.0%	14.8	-2.8	?
Cc1onc(-c2c(F)cccc2Cl)c1C(=O)Nc1sc2c(c1C#N)CCC(C(C)(C)C)C2 (stereo not drawn)	?	-9.6%	4.4%	-19.1	-2.2	6.57µM*
COc1cc(C)ccc1OCCCON1C(=O)CCC1=O	90.4%	6.6%	-8.1%	19.8*	11.4	nt
CCOC(=O)C1=C(C)N=c2s/c(=C\c3cccc(OCC(=O)O)c3)c(=O)n2C1c1ccccc1 (stereo not drawn)	0.928µM*	-1.9%	26.5%	-1.9	-1.0	11.7µM*
COC(=O)c1ccc2c(c1)NC(=O)CS2	-0.8%	0.7%	nt	-3.4	-1.9	11.7µM*
C=CCNC(=S)N1CCN(c2cc3c(cc2F)c(=O)c(C(=O)O)cn3CC)CC1	2.33µM*	0.3%	6.7%	-7.6	-1.9	?
O=C(Cc1csc(-c2ccccc2)n1)NCc1cccs1	31.2%	-6.0%	nt	36.9*	24.5*	40.5%
COCCN(Cc1ccco1)C(=O)C1CCCN(c2ncnc3c2nc2n3CCCCC2)C1 (stereo not drawn)	4.15µM*	2.3%	-5.0%	10.5	-1.1	?
CC(=O)N1N=C(c2ccccc2)CC1c1ccc(F)cc1 (stereo not drawn)	1.8%	0.0%	-7.6%	nt	-2.4	-2.4%
N#C/C(=C\c1cn(-c2ccccc2)nc1-c1cc2ccccc2o1)c1nc2ccccc2[nH]1	0.657µM*	-3.7%	-0.2%	120.6*	46.1*	1.04µM*
O=C(NCc1ccco1)C(c1ccccc1)N(CC1CCCO1)C(=O)Cn1nnc2ccccc21 (stereo not drawn)	0.0%	5.4%	?	-22.9	-0.6	?
CC(C)[C@@H](C(=O)N1CCN(Cc2ccc3c(c2)OCO3)CC1)n1nnc2ccccc2c1=O	13.1µM*	2.4%	-10.8%	-1.2	-0.4	?
Cc1ccc(NC(=O)c2ccnc(C(C)(C)C)c2)cc1	69.4%	28.4%	-7.9%	70.8*	16.5*	39.6%
O=C(c1ccccc1)C1CCN(C(=O)C2CCC(=O)N(Cc3ccccc3F)C2)CC1 (stereo not drawn)	?	-7.5%	-6.9%	20.4	9.6	?
CCCCc1nnc(NC(=O)C2=COCCO2)s1	170.2%	-5.9%	5.5%	68.8*	39.6*	146.7%
Cc1cc(=O)oc(C)c1C(=O)OC(C(=O)c1ccccc1)c1ccccc1 (stereo not drawn)	?	-23.9%	-15.4%	-1.9	-0.3	3.5%
CC(NC(=O)Nc1ccc(Cl)cc1)C1CCCO1 (stereo not drawn)	?	0.9%	3.8%	20.0*	8.1	72.8%
O=C(N/C(=C\c1ccco1)C(=O)N1CCCC(CO)C1)c1ccccc1 (stereo not drawn)	25.2%	1.1%	7.2%	18.1	0.7	0.0%
O=C(COc1ccccc1)N1CCN(C(=O)c2ccc([N+](=O)[O-])cc2)CC1	52.8%	0.0%	-3.3%	35.9	48.0*	167.2%
CCOC(=O)C1=C(C)N=c2s/c(=C/c3cccc([N+](=O)[O-])c3O)c(=O)n2C1c1cc(OC)c(OC)c(OC)c1 (stereo not drawn)	?	-0.2%	1.8%	-15.0	-2.7	1.04µM*
Cc1ccc(S(=O)(=O)N2[C@@H](c3ccccc3F)C(C(=O)O)=CC[C@H]2c2cccc(Cl)c2)cc1	?	2.1%	nt	nt	nt	?
Cc1cccn2c(=O)c3cc(C(=O)NCC4CCCO4)c(=N)n(C4CCCCC4)c3nc12 (stereo not drawn)	1.31µM*	0.1%	-2.2%	-12.0	-4.5	?
CN1c2ccsc2C(O)=C(C(=S)Nc2ccc(F)c(Cl)c2)S1(=O)=O	?	-26.8%	-99.0%	50.6	15.4*	nt
